This is an account of results in PubChem BioAssay (NCATS).

Records with an inconclusive call do not appear. A call without a number means that no potency is given here. Activity calls are given as the source filed them. The call rests on the fitted dose curve; in most records, active means well fitted curve in the direction sought with a large enough effect; inconclusive means small, poorly fitted or top-dose-only effect, or another doubt; inactive means no such curve, though single readings can be large; an effect the other way counts as inactive or inconclusive.
Potency means the concentration at half of the fitted maximal effect.

The nature of one assay: qHTS of pediatric cancer cell lines to identify multiple opportunities for drug repurposing: Primary screen for BT-37 cells (AID 1347094). The settings on record: BT-37 viability, CellTiter-Glo luminescence, 48 h; series mostly up to 57.3 µM. An outline of the steps:
(§1)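 Phenotypic viability qHTS, 48 h compound exposure, CellTiter-Glo luminescence read-out; multi-concentration dosing so that potency and efficacy derive directly from the primary screen's curves.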
With `CC(C)c1nc(CN(C)C(=O)N[C@H](C(=O)N[C@@H](Cc2ccccc2)C[C@H](O)[C@H](Cc2ccccc2)NC(=O)OCc2cncs2)C(C)C)cs1`, the Potency result was “inactive”.
Consider `COC(=O)C1=C(C)NC(C)=C(C(=O)OC(C)C)C1c1cccc2nonc12` (stereo not given), for which the Potency result was “inactive”.
In the case of `Cc1cc2cc3c(C)cc(=O)oc3c(C)c2o1`, the Potency result is “inactive”.
Turning to `C[C@@H](c1ncncc1F)[C@](O)(Cn1cncn1)c1ccc(F)cc1F`, the Potency entry is “inactive”.
For `C=C(c1ccc(C(=O)O)cc1)c1cc2c(cc1C)C(C)(C)CCC2(C)C`, the Potency result was “inactive”.
Regarding `C[C@H](Cn1cnc2c(N)ncnc21)OCP(=O)(O)O`, the Potency entry was “inactive”.
On to `CCCc1cc(=O)[nH]c(=S)[nH]1`, for which the Potency entry is “inactive”.
With `CC1(C)CCC(C)(C)c2cc(NC(=O)c3ccc(C(=O)O)cc3)ccc21`, the Potency result was “inactive”.
Turning to `CS(=O)(=O)OCCCCOS(C)(=O)=O`, the Potency entry is “inactive”.
As to `O=C(NC(Cc1cc(=O)[nH]c2ccccc12)C(=O)O)c1ccc(Cl)cc1` (stereo not given), the Potency entry is “inactive”.
In the case of `CCOC(=O)C(C)Oc1cccc2c(=O)n(CC(=O)Nc3ccc4c(c3)OCCO4)ccc12` (stereo not given), the Potency result is “inactive”.
Take `O=C(c1ccccc1)c1ccc2n1CCC2C(=O)O` (stereo not given): the Potency entry is “inactive”.
As for `Nc1nc(Cl)nc2c1ncn2[C@H]1C[C@H](O)[C@@H](CO)O1`, the Potency was 0.273 µM (active).
On to `COC(=O)C1=C(C)NC(C)=C(C(=O)OCCCN2CCC(c3ccccc3)(c3ccccc3)CC2)C1c1cccc([N+](=O)[O-])c1` (stereo not given), for which the Potency entry is “inactive”.
`Cc1cc(O)c2c(c1)C(=O)c1cc(O)cc(O)c1C2=O`: the Potency entry was “inactive”.
With `c1ccc2[nH]c(-c3cscn3)nc2c1`, the Potency entry is “inactive”.
As for `COC1=C(OC)C(=O)C(CCCCCCCCCCO)=C(C)C1=O`, the Potency entry was “inactive”.
On the same count and under the same terms, for `Cc1cc(C2CCCCC2)n(O)c(=O)c1` the value was 3.09 µM (active); for `O=c1ccc2ccc(O)c(O)c2o1`, “inactive”.

Another assay in a line: qHTS of pediatric cancer cell lines to identify multiple opportunities for drug repurposing: Primary screen for NB-EBc1 cells (AID 1347095). Conditions: NB-EBc1 neuroblastoma viability, CellTiter-Glo luminescence, 48 h; series mostly up to 46 µM. An outline of the steps: as §1
On the technique in general: Quantitative high-throughput screening tests each substance at several concentrations.
In the case of `CN(C)[C@@H](CCOc1cccc2ccccc12)c1ccccc1`, the Potency entry was “inactive”.
As to `Nc1nc(OCc2ccccc2)c2[nH]cnc2n1`, the Potency was 18.7 µM (active).
As for `CC(C)c1nc(CN(C)C(=O)N[C@H](C(=O)N[C@@H](Cc2ccccc2)C[C@H](O)[C@H](Cc2ccccc2)NC(=O)OCc2cncs2)C(C)C)cs1`, the Potency was 23.7 µM (active).
The same measure, in the same setting: the same measure for `COC(=O)C1=C(C)NC(C)=C(C(=O)OC(C)C)C1c1cccc2nonc12` (stereo not given): “inactive”; for `CN(C)c1ccc(O)c2c1C[C@H]1C[C@H]3[C@H](N(C)C)C(=O)C(C(N)=O)=C(O)[C@@]3(O)C(=O)C1=C2O`: “inactive”; for `Cc1cc2cc3c(C)cc(=O)oc3c(C)c2o1`: “inactive”.
As for `C[C@@H](c1ncncc1F)[C@](O)(Cn1cncn1)c1ccc(F)cc1F`, the Potency entry is “inactive”.
For `C[C@H](Cn1cnc2c(N)ncnc21)OCP(=O)(O)O`, the Potency result was “inactive”.
For the compound `CCN(CC)CCOc1ccc(Cc2ccccc2)cc1`, the Potency entry was “inactive”.
Regarding `Cc1cccc(CN2CCN(C(c3ccccc3)c3ccc(Cl)cc3)CC2)c1` (stereo not given), the Potency was 18.7 µM (active).
In the case of `Cc1cc(Cl)ccc1OCCCC(=O)NO`, the Potency is 4.69 µM (active).
Regarding `O=C(NC(Cc1cc(=O)[nH]c2ccccc12)C(=O)O)c1ccc(Cl)cc1` (stereo not given), the Potency result is “inactive”.
Take `CCOC(=O)C(C)Oc1cccc2c(=O)n(CC(=O)Nc3ccc4c(c3)OCCO4)ccc12` (stereo not given): the Potency result is “inactive”.
Turning to `O=C(c1ccccc1)c1ccc2n1CCC2C(=O)O` (stereo not given), the Potency entry is “inactive”.
Regarding `CCCCCCCCOc1ccccc1C(=O)Nc1ccc(C(=O)OCC[N+](C)(CC)CC)cc1`, the Potency result was “inactive”.
Turning to `COC(=O)C1=C(C)NC(C)=C(C(=O)OCCCN2CCC(c3ccccc3)(c3ccccc3)CC2)C1c1cccc([N+](=O)[O-])c1` (stereo not given), the Potency result is “inactive”.
On to `c1ccc2[nH]c(-c3cscn3)nc2c1`, for which the Potency result was “inactive”.
`Cc1cc(C2CCCCC2)n(O)c(=O)c1`: the Potency is 7.43 µM (active).
For the compound `COc1cc(C(C)=O)ccc1OCCCN1CCC(c2noc3cc(F)ccc23)CC1`, the Potency result is “inactive”.
For `CN(C)CCCC1(c2ccc(F)cc2)OCc2cc(C#N)ccc21` (stereo not given), the Potency entry is “inactive”.
In the case of `C[C@H](Cc1ccc(O)c(O)c1)[C@@H](C)Cc1ccc(O)c(O)c1`, the Potency is 2.35 µM (active).
